HIF-2a inh: blocks HIF-2a reporter activity; AID 624352; inhibition, % at 18.8 µM; hit rate 0.72% among 360,000; 786-0 RCC cells HIF-2a reporter, luciferase luminescence, overnight;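 active = inhibition of the luminescence signal of 40% or more relative to plate controls, in a single-dose primary screen at 18.75 µM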
Peg3 prom inh: inhibitors of Peg3 promoter. HeLa PEG-Prom luciferase reporter, luminescence, overnight. inhibition, % at 20 µM. hit rate 1.7% among 360,000. AID 588405;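 active = inhibition of at least 50% at 20 µM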
KKLEB tox: counter-screen for CF NF-kB inhibitors: cytotoxicity; KKLEB CF airway cells viability, ATPlite luminescence, overnight; hits give low values; cells stimulated with P. aeruginosa culture filtrate; activity change (cytotoxicity), % at 5 µM; hit rate 0.36% among 360,000; AID 602141;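 active = corrected activity change at or below -50% at 5 µM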
LMP1 NFkB inh: reduces LMP1-driven NF-kappaB luciferase signal | LMP1-induced NF-kappaB luciferase reporter cells, luminescence | inhibition, % at 12.5 µM | hit rate 0.69% among 350,000 | AID 504558; in the data active = inhibition above about 41%
CF NFkB inh: blocks PAF-induced NF-kB reporter in cystic fibrosis cells; KKLEB NF-kB-GFP reporter, GFP fluorescence overnight; inhibition, % at 5 µM; hit rate 0.86% among 360,000; AID 588850;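 active = at least 50% inhibition at 5 µM, scaled per plate between neutral and stimulator controls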;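 note: PAF is a Pseudomonas aeruginosa culture filtrate used as stimulus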
Shn3 3UTR inh: reduces Shn3 3'UTR luciferase signal in osteoblasts. Clone20 osteoblast Shn3 3'UTR firefly luciferase, 24 h. hit rate 0.52% among 360,000. inhibition, % at 12.5 µM;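 active = mean inhibition of at least 75% with every replicate also reaching 75%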
Mdm2 MdmX conf: Mdm2/MdmX (human) interaction inhibition, confirmed | shares compounds with HIF-2a inh | SaOS-2 split-luciferase Mdm2/MdmX complementation, luminescence | inhibition, % at 8 µM | hit rate 99% among 740;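 active = mean inhibition of the luminescence signal across two replicates at or above 26 percent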
Target sequence (O15151 whole entry, looked up): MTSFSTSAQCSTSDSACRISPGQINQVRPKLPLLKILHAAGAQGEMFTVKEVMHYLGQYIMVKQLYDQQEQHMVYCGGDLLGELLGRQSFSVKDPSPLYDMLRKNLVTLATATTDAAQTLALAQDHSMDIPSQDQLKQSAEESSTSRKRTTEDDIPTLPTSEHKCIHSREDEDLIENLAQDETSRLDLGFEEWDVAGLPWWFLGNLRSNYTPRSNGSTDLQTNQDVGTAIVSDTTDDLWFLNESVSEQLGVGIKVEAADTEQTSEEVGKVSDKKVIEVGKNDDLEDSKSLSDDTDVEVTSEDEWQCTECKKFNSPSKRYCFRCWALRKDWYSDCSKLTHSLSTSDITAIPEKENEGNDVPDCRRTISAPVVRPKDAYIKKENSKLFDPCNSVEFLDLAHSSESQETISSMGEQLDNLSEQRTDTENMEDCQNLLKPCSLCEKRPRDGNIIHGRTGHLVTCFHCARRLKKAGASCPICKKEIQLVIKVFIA
Target sequence (Q00987 whole entry, looked up): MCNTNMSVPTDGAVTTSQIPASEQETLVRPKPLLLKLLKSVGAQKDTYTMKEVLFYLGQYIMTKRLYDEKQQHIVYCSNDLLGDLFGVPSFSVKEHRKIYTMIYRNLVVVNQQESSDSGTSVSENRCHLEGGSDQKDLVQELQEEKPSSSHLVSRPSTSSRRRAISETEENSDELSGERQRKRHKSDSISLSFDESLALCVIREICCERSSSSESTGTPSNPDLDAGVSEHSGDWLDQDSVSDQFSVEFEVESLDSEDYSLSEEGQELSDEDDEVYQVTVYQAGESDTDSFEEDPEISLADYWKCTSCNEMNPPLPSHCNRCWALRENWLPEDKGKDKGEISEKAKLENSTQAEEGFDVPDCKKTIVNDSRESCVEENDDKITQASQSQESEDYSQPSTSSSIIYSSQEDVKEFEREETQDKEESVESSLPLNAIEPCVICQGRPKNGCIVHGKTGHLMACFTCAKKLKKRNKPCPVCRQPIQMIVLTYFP
HIF-2a conf: confirmation of HIF-2a inhibitors. shares compounds with HIF-2a inh. inhibition, % at 18.8 µM. hit rate 56% among 1,800. 786-0 RCC cells, HIF-2a luciferase reporter luminescence, overnight;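 active = mean inhibition across four replicates of at least 40 percent at the single tested concentration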
HIF-1a counter: counter-screen for HIF-2a inhibitors: HIF-1a inhibition in MiaPaCa-2 cells; shares compounds with HIF-2a inh; hit rate 72% among 1,800; MiaPaCa-2 HIF-1a luciferase reporter, desferoxamine, overnight; inhibition, % at 18.8 µM;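 active = mean inhibition of the reporter signal across four replicates at the single tested dose of 50% or more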
Each line names hits and unclear results; the compound was inactive in the other large screens (follow-up assays come after a bar, where shown). In the library only some 2.9% were active in any assay of this set; here they are far more common.

COc1cc(C=CC(=O)c2ccccc2)cc(OC)c1OC	HIF-2a inh 37.5, Peg3 prom inh 97.5 (no result: LMP1 NFkB inh) | HIF-2a conf inactive | HIF-1a counter 95.1
Cc1cc(NN)nc2ccc(Cl)cc12	none
CC(C)Cc1nc2oc3c(Cl)ncnc3c2c2c1CCCC2	HIF-2a inh 75, Peg3 prom inh 113 | HIF-2a conf 45 | HIF-1a counter 100
O=C(NC(NC(=S)Nc1ccccc1Cl)C(Cl)(Cl)Cl)c1cccc(Cl)c1 (stereo unspecified)	HIF-2a inh 44 | HIF-2a conf inactive | HIF-1a counter 102
COCCn1c(C)cc(C2=NNC(=Nc3ccc(Cl)cc3Cl)SC2)c1C	none
COc1ccc(NC(=O)CCS(=O)(=O)c2ccccc2Cl)cc1S(=O)(=O)Nc1ccc(Cl)cc1	HIF-2a inh 43.8 | HIF-2a conf inactive | HIF-1a counter 67.7
COC(=O)C[C@H]1CC[C@@H](NC(=O)Nc2ccc(C(F)(F)F)cc2)[C@@H](CO)O1	none (no result: Peg3 prom inh, KKLEB tox, LMP1 NFkB inh, CF NFkB inh, Shn3 3UTR inh)
O=C(Nc1cc(C(F)(F)F)cc(C(F)(F)F)c1)Nc1cnn(-c2ccc([N+](=O)[O-])cc2)c1C(F)(F)F	HIF-2a inh 56.8, Peg3 prom inh 96.0, KKLEB tox -68.9, LMP1 NFkB inh 57.1, CF NFkB inh 77.2 | Mdm2 MdmX conf 103.0 | HIF-2a conf inactive | HIF-1a counter 106.1
CC(C)Cc1nnc(NC(=O)c2ccc([N+](=O)[O-])cc2)s1	none
Cc1c(CCC(=O)N2CCC[C@H]2C(=O)O)c(=O)oc2c(C)c3oc4c(c3cc12)CCCC4	HIF-2a inh 57 | HIF-2a conf 71 | HIF-1a counter inactive
S=C(N/N=C/c1ccc2ncccc2c1)Nc1ccccc1	HIF-2a inh 48 | HIF-2a conf inactive | HIF-1a counter 63
CCOC(=O)c1cc(-c2csc(-c3ccc(C(C)(C)C)cc3)n2)on1	HIF-2a inh 57.0 | HIF-2a conf 57.9 | HIF-1a counter inactive
COC(=O)c1ccc2c(c1)C(C)(C)C(/C=C/c1ccc(OC)c(OC)c1OC)=[N+]2C	HIF-2a inh 95, Peg3 prom inh 107, Shn3 3UTR inh 88 | Mdm2 MdmX conf 103 | HIF-2a conf 88 | HIF-1a counter 107
O=C(Nc1ccc(Cl)cc1Cl)c1cccc(N2C(=O)C=CC2=O)c1	HIF-2a inh 44.3, Peg3 prom inh 108.4 | HIF-2a conf 80.0 | HIF-1a counter inactive
O=C(O)CCSc1nc2ccccc2s1	HIF-2a inh 89.2 | HIF-2a conf 97.2 | HIF-1a counter 91.7
COC(=O)c1ccccc1NC(=O)COC(=O)CSc1nnc(N)s1	none
Cc1ccc(-n2c(C)c([N+](=O)[O-])c3ccc(O)c(CN(C)C)c32)cc1	LMP1 NFkB inh inconclusive, CF NFkB inh 82 | Mdm2 MdmX conf 92
CCOC(=O)Cc1c(C)nc2c(C#N)c[nH]n2c1=O	none
COc1cc2c(C#Cc3cccnc3)c(-c3ccsc3)oc(=O)c2cc1OC	none
COc1ccc(CC(N)c2csc(NC(=O)c3ccccc3OC)n2)cc1 (stereo unspecified)	none (no result: LMP1 NFkB inh)
CN1CCc2c(n(CC(O)CNCc3ccccc3)c3ccccc23)C1=O (stereo unspecified)	none
CC(C)(C)c1ccc(-c2noc(CCC(=O)NCC3CCCO3)n2)cc1 (stereo unspecified)	HIF-2a inh 80, LMP1 NFkB inh 42 | HIF-2a conf 95 | HIF-1a counter inactive
CCCCN1C(=O)C(CC(=O)NCc2ccco2)CC(C(=O)N(C(C)C)C(C)C)=C1C (stereo unspecified)	none (no result: LMP1 NFkB inh)
COc1ccc2c(c1)CCCC21SC(NC(C)=O)=NN1C(C)=O (stereo unspecified)	none
COc1cc(C(C[N+](=O)[O-])c2c(N)n(C)c(=O)n(C)c2=O)ccc1O (stereo unspecified)	none
CC(C)C[C@@H](CN1CCC[C@@H]1CN1C(=O)C(=O)NC[C@@H]1Cc1ccccc1)N1C[C@H](Cc2ccccc2)N(CC2CCCCCC2)C(=O)C1=O	HIF-2a inh 80, Peg3 prom inh 55 | HIF-2a conf inactive | HIF-1a counter 105
Cc1nc(/C(=N/O)C(N)=O)cs1	HIF-2a inh 45 | HIF-2a conf inactive | HIF-1a counter inactive
CCNC(=S)N1CCN(CCNC2=CC(=O)CC(C)(C)C2)CC1	none
N#Cc1cccc(-c2csc(C(O)c3ccc(F)cc3)n2)c1 (stereo unspecified)	none (no result: LMP1 NFkB inh)
CC1(C)CC(=O)C=C(c2ccc(COC(=O)c3ccccc3)cc2)C1=O	none
CC(C)CC(=O)c1c(O)c(C=O)c(O)c2c1O[C@@]1(C)[C@@H](C2)C[C@H]2C[C@@H]1C2(C)C	none
CCN(CC)CCNC(=O)c1cc(-c2cccnc2)nc2ccc(S(=O)(=O)N3CCC(C)CC3)cc12	HIF-2a inh 64, Peg3 prom inh 72 | Mdm2 MdmX conf 102 | HIF-2a conf inactive | HIF-1a counter 100
CC(C)(C)c1ccc(-c2noc(CCC(=O)Nc3cccnc3)n2)cc1	HIF-2a inh 92, LMP1 NFkB inh 78 | HIF-2a conf 96 | HIF-1a counter inactive
O=C(Nc1cccnc1)Nc1cccc(F)c1	none
O=C(COC(=O)CCCOc1ccccc1)NC1CCS(=O)(=O)C1 (stereo unspecified)	none
O=C(CCCSc1nc2ccccc2s1)NC1=NCCS1	HIF-2a inh 72.2 | HIF-2a conf 84.9 | HIF-1a counter inactive
CCOC(=O)c1sc(NC(=O)c2cc3c(s2)CCC(C)C3)nc1C (stereo unspecified)	HIF-2a inh 48.2 | HIF-2a conf 45.1 | HIF-1a counter inactive
Cc1ccc([N+](=O)[O-])cc1NC(=O)CSc1nncc2ccccc12	none
O=C(Cn1ncc2c([nH]c3ccccc32)c1=O)NCCc1ccc(Cl)cc1	none
Cc1ccc(C(=O)O/N=C(\N)c2ccccn2)c(C)c1	HIF-2a inh 89, Peg3 prom inh 106, LMP1 NFkB inh 87, Shn3 3UTR inh 96 | Mdm2 MdmX conf 101
Cc1coc2cc3oc(=O)c(CC(=O)N[C@@H](CC(C)C)C(=O)O)c(C)c3cc12	HIF-2a inh 46.3 | HIF-2a conf inactive | HIF-1a counter inactive
CCN1CC(CN(C)Cc2nc(-c3ccc(OC)c4ccccc34)oc2C)CC1=O (stereo unspecified)	none
COc1ccc(C2CC(=O)C=C(NCc3ccc4c(c3)OCO4)C2)cc1 (stereo unspecified)	none
COc1ccc(/C=C/c2cc(-c3ccc(C)cc3)o[n+]2C)cc1	HIF-2a inh 43.5, Peg3 prom inh 66.9, KKLEB tox -62.2, CF NFkB inh 56.5, Shn3 3UTR inh 82.7 | Mdm2 MdmX conf 102.0 | HIF-2a conf 53.5 | HIF-1a counter 102.8
CCOC(=O)Cc1csc(NC(=S)NC(=O)c2ccc(C)cc2)n1	HIF-2a inh 95.9 | HIF-2a conf 99.1 | HIF-1a counter 97.1
Nc1ccc(-c2nc3c(Cl)cc(N)cc3[nH]2)cc1	HIF-2a inh 88.0 | HIF-2a conf 95.7 | HIF-1a counter 84.8
